# Shn3 inh set2 – reduction of Shn3 3'UTR firefly luciferase signal, primary screen, Schnurri-3 inhibitor project, cell-based, Clone20 osteoblasts, set 2; Clone20 osteoblast Shn3 3'UTR firefly luciferase, 24 h; inhibition, % at 12.5 µM; actives 0.52% (n = 360,000);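 active = mean inhibition of at least 75% with every replicate also reaching 75%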;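 note: 0% = median of neutral control wells and 100% = pilot-screen positive control compound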
# HIF-2a inh – HIF-2a reporter inhibitors, primary screen, luminescence, 786-0 RCC cells. 786-0 RCC cells HIF-2a reporter, luciferase luminescence, overnight. inhibition, % at 18.8 µM. actives 0.72% (n = 360,000);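 active = inhibition of the luminescence signal of 40% or more relative to plate controls, in a single-dose primary screen at 18.75 µM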
# CF NFkB block – inhibitors of PAF-induced NF-kB signaling, primary screen, cell-based, GFP fluorescence, uHTS; KKLEB NF-kB-GFP reporter, GFP fluorescence overnight; actives 0.86% (n = 360,000); inhibition, % at 5 µM;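 active = at least 50% inhibition at 5 µM, scaled per plate between neutral and stimulator controls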;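 note: PAF is a Pseudomonas aeruginosa culture filtrate used as stimulus; plate controls were PAF-stimulated DMSO wells for no effect and unstimulated DMSO wells for full effect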
# KKLEB tox – cytotoxicity in KKLEB CF airway cells, primary screen, cytotoxicity control for CF NF-kB inhibitor project, cell-based, uHTS, fluorescence assay plates. actives 0.36% (n = 360,000). KKLEB CF airway cells viability, ATPlite luminescence, overnight; stronger effect = lower value; cells stimulated with P. aeruginosa culture filtrate. activity change (cytotoxicity), % at 5 µM;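 active = corrected activity change at or below -50% at 5 µM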
# TRPM1 prom inh – inhibitors of MITF-dependent TRPM1 promoter reporter, primary screen, cell-based, SK-MEL-5, single point, luciferase | actives 0.83% (n = 330,000) | SK-MEL-5 TRPM1 promoter luciferase, 24 h | inhibition, % at 12.5 µM;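 active = mean inhibition across replicates of 60% or more, whatever share of single replicates reaches that level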
# Peg3 prom inh-1 – Peg3 promoter-driven luciferase inhibitors, primary screen, cell-based, HeLa, luciferase luminescence; HeLa PEG-Prom luciferase reporter, overnight; AID 588405, 2011; actives 1.7% (n = 360,000); inhibition, % at 20 µM;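 active = inhibition of at least 50% at 20 µM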
# Peg3 prom inh-2 – Peg3 promoter reporter inhibitors, retest, confirmation, cell-based, HeLa, luciferase reporter, single concentration; shares compounds with Peg3 prom inh-1; HeLa PEG-Prom luciferase reporter, luminescence, overnight; actives 84% (n = 1,300); inhibition, % at 20 µM; AID 602417, 2012;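 active = at 20 µM dose, 40% or more inhibition averaged across four replicates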
# * marks the source's active call; other numbers are inactive results; . = no result shown; ! = a repeat was not active. An excerpt weighted towards active compounds, which were near 2.8% of everything screened.
SMILES,Shn3 inh set2,HIF-2a inh,CF NFkB block,KKLEB tox,TRPM1 prom inh,Peg3 prom inh-1,Peg3 prom inh-2
COc1ccc(/C=C2\SC(=S)N(CCC(=O)N(CCO)Cc3ccccc3)C2=O)cc1OC,9,13,23,-10,7,78*,14
COc1cccc(NC(=O)CN(C)C(=O)c2cc(-c3ccc(F)cc3)nc3ccccc23)c1,13,-8,1,-19,-20,63*,73*
COc1cccc(C(=O)c2sc(NC(C)C)nc2N)c1,-49,-93,78*,-3,4,105*,76*
CCOC(=O)N1CCN(C(=O)c2cc3ccc(OC)cc3[nH]2)CC1,6,-33,-4,-13,-3,-16,.
C=CCNc1ncnc2c1ncn2C1OC(CO)C(O)C1O (stereo not given),43,12,27,-38,6,-22,.
COc1ccc(NC(=O)C2CCC(=O)N2C(=O)OCc2ccccc2)cc1 (stereo not given),-1,1,-21,4,-16,1,.
COc1cccc(CNC(=O)[C@@H]2CCCN2C(=O)[C@@H]2CCCN2C(=O)c2ccc(Cl)cc2)c1,.,9,.,.,.,.,.
COCc1ccc(CN2CCC(C(=O)Nc3cccc(-c4cccc(Cl)c4)c3)CC2)o1,34,34,15,-9,18,103*,99*
Cc1oc(-c2ccccc2Cl)nc1CS(=O)(=O)CC(=O)N1CCOCC1,-2,5,-3,6,.,5,.
O=C(CN1CCN(Cc2ccccc2Cl)CC1)N=Nc1c(O)[nH]c2ccccc12,9,29,25,-17,3,54*,48*
CCOC(=O)/C(=C\c1ccccc1)C(=O)CCN1CCOCC1,21,10,6,-15,84*,97*,86*
COC(=O)c1c(NC(=O)Cc2ccccc2)sc2c1CC(C)(C)NC2(C)C,-14,7,16,-18,-4,7,.
Cc1ccc(S(=O)(=O)N2CCN(C(=O)COC(=O)c3cccc(Cl)c3)CC2)c(C)c1,-7,7,10,-3,-1,0,.
Cc1nc(NCCN2CCOCC2)c2nnn(Cc3ccccc3Cl)c2n1,19,28,3,0,-4,11,.
N=c1n(CCN2CCCC2)c2ccccc2n1CC(O)c1ccc(Cl)c(Cl)c1 (stereo not given),15,15,20,-22,99*,115*,98*
CN(Cc1ccccc1)C(=O)c1ccc(Nc2nc(C(N)Cc3ccccc3)cs2)nc1 (stereo not given),27,-33,42,-46,.,93*,90*
CC(=O)c1ccc2noc(-c3ccccc3)c2c1,-7,-20,1,-5,-19,-16,.
COc1ccc(C(=O)Nc2ccc(OCC(F)(F)C(F)F)c(C(F)(F)F)c2)cc1OC,-9,-1,-6,-1,-3,24,.
COC(=O)c1ccc(C(=O)OC)c(NC(=S)N2CCCC(CO)C2)c1 (stereo not given),-16,12,4,2,-1,6,.
Cc1cc(C)c2nc(NNC(=O)c3ccc(S(=O)(=O)N4CCCCC4)cc3)sc2c1,11,-15,17,-10,.,55*,66*
CC[C@@]1(C(=O)OC)N[C@H](CN(C)C(=O)COc2ccccc2)[C@@H]2C(=O)N(C)C(=O)[C@@H]21,7,11,0,4,-7,-11,.
CCCCN(C)CCNC(=O)c1cc(-c2cccnc2)nc2ccc(S(=O)(=O)N3CCC(C)CC3)cc12,-14,25,14,-5,12,96*,74*
COc1ccc(C(OC(=O)c2ccco2)C(=O)NC(C)(C)C)cc1OC (stereo not given),19,16,-29,13,5,5,.
Cc1ccccc1-c1nc(CN2CCC(C(=O)NC3CCN(Cc4ccccc4)CC3)CC2)c(C)o1,33,2,20,-8,30,56*,-7
Cc1cc(C(=O)COC(=O)C2=COCCO2)c(C)n1-c1ccccc1,37,14,0,-19,81*,60*,72*
SMILES,Shn3 inh set2,HIF-2a inh,CF NFkB block,KKLEB tox,TRPM1 prom inh,Peg3 prom inh-1,Peg3 prom inh-2
O=C(Nc1ccc(Br)cn1)c1cccc(-c2cc3ccccc3oc2=O)c1,-53,-82,-9,-1,-50,-175,.
Cc1ccc(C)c(OCC(O)CN2CCC(CN3C(=O)c4cccc5cccc(c45)C3=O)CC2)c1 (stereo not given),69,8,7,-18,.,99*,97*
O=C(/C=C/c1ccccc1)NC(NC(=S)Nc1cccc(Cl)c1)C(Cl)(Cl)Cl (stereo not given),65,32,7,-4,20,79*,67*
Cc1ccc(-c2noc(-c3ccno3)n2)cc1,-39,-284,-21,2,-70,-248,.
Cc1ccc(NS(=O)(=O)c2ccccc2F)cc1S(=O)(=O)N1CCCCC1,-23,-3,1,16,.,4,.
CSc1nc(N)nc2c1ncn2CC(=O)NCC1CCCO1 (stereo not given),-11,4,-10,18,6,7,.
CCC(C)(C)C1CCC2(CC1)NC(=O)N(CC(=O)N(C)CCOc1ccc(Cl)cc1)C2=O (stereo not given),50,6,0,-17,22,21,.
Cc1nc(N2CCN(c3ccccc3O)CC2)c2c(-c3ccccc3)csc2n1,21,12,45,26,18,66*,66*
COc1ccc(C(=O)c2sc(Nc3cccc(OC)c3)c(C(=O)Nc3cccc(C)c3C)c2N)cc1,69,7,27,-35,34,97*,34
O=C(/C=C/Nc1ccccc1F)c1cccs1,-64,-25,-6,-28,12,-43,.
COC1CC(C)C(OC)c2cc(O)cc(c2O)NC(=O)C(C)=CC=CC(C)C(OC(N)=O)C(C)=CC(C)C1OC (stereo not given),-1,29,40,2,72*,57*,48*
Cn1cnc([N+](=O)[O-])c1Cl,-28,18,0,4,0,-17,.
c1ccc2sc(SCSc3nc4ccccc4s3)nc2c1,.,-284,2,3,-21,-145,.

# Compound activity: PubChem, several laboratories
